From PubChem BioAssay
Pf Dd2 inh: blocks in vitro growth of P. falciparum Dd2 | AID 1347417 | Potency, µM (highest dose often 28.9 µM), without a hit: at the highest dose activity, negative = inhibition, actives largely listed as inhibitors | P. falciparum Dd2 growth, SYBR Green, 72 h | 120,000 tested, 4.3% active; active = well fitted inhibition curve with a large enough effect;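 also: plate controls were DMSO vehicle for no effect and reference drug for full effect; nearly all actives have a fitted effect of over 65% in size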
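Infected erythrocytes (Dd2, 0.3% parasitemia, 2.5% hematocrit final) are added to compound in RPMI-1640/Albumax II medium, grown 72 h at 37C in low oxygen, then lysed with saponin/Triton-X containing SYBR Green and read by fluorescence.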
Numbers without * were called inactive; i = inactive; [ ] = another dose, or the depositor's remark. Many of the other results were omitted from the sample, so hits are more common in it than they were. Potency is read from the fitted curve at half-maximal effect.

SMILES	Pf Dd2 inh
CCN(C(=O)C1CCN(S(=O)(=O)c2cc(Br)cc3c2N(C(C)=O)CC3)CC1)c1cccc(C)c1	5µM*
O=C(C[C@H]1NC(=O)c2ccccc2NC1=O)Nc1ccncc1	-4%
Cc1ccc(C)c(CCNC(=O)[C@H]2CNC[C@H](C(=O)N3CCOCC3)C2)c1	-4%
O=C(c1ncn[nH]1)N1C[C@@H](COCC2CC2)[C@H](c2ccccn2)C1	12%
CCOc1cc(-c2nnc(SCC(=O)Nc3ccc(F)c(F)c3)nc2-c2ccc(OC)c(OCC)c2)ccc1OC	15%
O=S(=O)(Cc1ccccc1)N1CCC2(CC1)CC(OCC1CC1)CCO2 (configuration not stated)	12%
Cc1nc(C(=O)N2CCC(c3n[nH]c(=O)n3Cc3ccccc3)CC2)c(C)o1	12%
COc1ccc(OC)c(NC(=O)c2cnc(N3CCCC3)nc2C)c1	26%
O=S(=O)(N[C@H]1CO[C@H]2[C@@H]1OC[C@@H]2Nc1nccc(-c2ccc3c(c2)OCO3)n1)c1ccc2ccccc2c1	-8%
CCOC(=O)C1CCN(C(=O)c2cc(Cn3nc(C)cc3C)[nH]n2)CC1	-18%
CCc1noc(-c2nc(Cc3cccc(F)c3)no2)n1	i
O=C(Nc1ccc([C@@H](O)[C@H]2COCC(=O)N2CC2CC2)cc1)c1ccco1	4%[44.1 µM]
COc1ccccc1-c1[nH]nc2ncc(-c3ccccc3C)nc12	13µM*
Cc1cccc(CNc2ccc3nnc(C)n3n2)c1	i
CCn1nc(CC(C)C)cc1C(=O)NC1CCCN(c2ncccn2)C1 (configuration not stated)	-3%
c1cncc(CN2CCC(OC3CCN(Cc4ccncc4)CC3)CC2)c1	33%
Cn1c(Cn2cccn2)nnc1C1CC(NC(=O)COc2cccnc2)C1 (configuration not stated)	-23%
O=C(COc1ccccc1)Nc1ccc([C@@H](O)[C@H]2COCC(=O)N2)cc1	i
CCOc1ccc(C(=O)Nc2ccc3nc(Nc4cccc(C(F)(F)F)c4)cc(C)c3c2)cc1OCC	3.2µM*
COC(=O)c1ccccc1N(C)S(=O)(=O)c1cc2c3c(c1)CC(=O)N3CCC2	7.9µM*
O=C1NC2CCCCC2=C1CC(=O)N1CCOCC1 (configuration not stated)	-16%
COc1ccc(C(=O)NCCn2ccn3nc(-c4ccc(F)cc4)cc3c2=O)cn1	-3%
Cn1cccc1CN1CCC2(CC1)COc1ccccc1C(=O)N2	5.6µM*
Cc1ccc(NC(=O)N2CCCC(c3noc(COc4ccccc4F)n3)C2)c(C)c1 (configuration not stated)	-15%
Cc1ccc(-c2nnc(Nc3cccc(O)c3)c3ccccc23)cc1S(=O)(=O)N1CCOCC1	i
SMILES	Pf Dd2 inh
Cc1nn(-c2ccc(C(C)C)cc2)c(C)c1[C@@H]1C=C[C@@H](NC(=O)NC2CCCCC2)C1	10µM*
Cc1c(Cl)cccc1NC(=O)Cn1ccn2nc3c(c2c1=O)CCCC3	-9%
COc1cccc(-n2c(SCC(=O)N3CCCCC3)nc3c([nH]c4ccccc43)c2=O)c1	-3%
Cc1ccc(-c2nc3ccccn3c2Nc2ccc3c(c2)OCCO3)s1	i
CC(C)NC(=O)N1CCC2(CC1)CC(N(C)Cc1ccccc1)CCO2 (configuration not stated)	-23%
O=C(Cc1ccccc1Cl)N[C@@H]1CN(c2ncccn2)C[C@H]1CO	16%
O=C1Nc2ccc(-c3ccccc3F)cc2C(=O)N2C[C@@H](NS(=O)(=O)c3ccc(F)cc3)C[C@@H]12	i
CC1=NOC2(CCN(Cc3ccc(C(F)(F)F)cc3)C2)C1 (configuration not stated)	i
COc1ccc(C(=O)N2CCn3c(nn(-c4ccc([N+](=O)[O-])cc4)c3=O)C2)cc1	-4%
COc1cc(SC)ccc1C(=O)N[C@H]1C[C@@](O)(C(=O)N[C@H](C)C(N)=O)C[C@@H](O)[C@@H]1O	37%
Cc1ccc(NC(=O)N2CCC(c3cc(-c4cccc(C)c4)n[nH]3)CC2)cc1	-35%
O=C(CC(F)(F)F)N1CCOc2ccc(CN3CCc4ccccc4C3)cc2C1	i
Cc1ccc(CN(Cc2cccn2-c2nnc(N3CCCC3=O)s2)C(=O)Nc2ccccc2Cl)cc1	11µM*
CCOc1ccccc1NC(=O)N1CCC(N2CCN(Cc3ccccc3)C(=O)C2=O)CC1	10%[5.79 µM]
O=C1NCc2ccccc2CC12CCN(CC1=CCCCC1)CC2	-11%
CC(C)c1ccc(CC(=O)N2CCCc3ncc(C(=O)Nc4cccnc4)cc32)cc1	0.63µM*
COc1ccc(C(=O)Nc2ccc(-c3nnc4n3CCCC4)cc2)cn1	7.1µM*
OC1(c2csc(CN3CCN(c4ccccn4)CC3)n2)CCN(Cc2ccc(F)cc2)CC1	5µM*
O=C(NCCCN1CCCC1)c1cn2ccnc(-c3ccccc3)c2n1	-16%
COCCN1CCCC2(CCN(C(=O)c3ccc(F)c(Cl)c3)C2)C1=O (configuration not stated)	7%
c1ccc(-c2ccnc3nc(C4CCC4)nn23)cc1	-9%
Cc1ccc(Cl)cc1-n1ncc2c(NCCc3ccccc3)ncnc21	i
O=C(Cn1ccn2nc(-c3ccc(F)cc3)c(CO)c2c1=O)N1CCc2ccccc21	-14%
CN1CCCCCC(O)c2cc(C(=O)NCCCc3ccccc3)ccc21 (configuration not stated)	-18%
Cc1cc(C[C@@H]2COC[C@@H]2NC(=O)c2cnn3ccccc23)on1	-14%
SMILES	Pf Dd2 inh
O=C(Nc1cccc(C(F)(F)F)c1)c1cnc2c(c1)N(C(=O)CCc1ccccc1)CCC2	i
CN(CCCN1CCOCC1)c1cc(C2CC(N)C2)ncn1 (configuration not stated)	-5%
Cn1c(=O)c2c(-c3cccc(Br)c3)n(CCO)cc2n(C)c1=O	i
CCOCCOC1CCN(C(=O)Cc2cccc(F)c2)CC1	20%
CCOC(=O)c1ccc2ncc(C(=O)OCC)c(NCCc3ccc(OC)c(OC)c3)c2c1	8.9µM*
CCN(CC)C(=O)C[C@@H]1c2nc(NC(=O)c3cccs3)sc2C[C@@H]2[C@](C)(CO)[C@H](O)CC[C@]21C	4µM*
CCn1nccc1C(=O)N1CCCCCCNC(=O)[C@@H]2CCC[C@@H]21	8%
Cc1ccccc1NC(=O)Nc1ccnn1C1CCN(C(=O)[C@@H](N)CO)CC1	0%
O=C(C1CCCC1)N1CCc2nc(-c3ccccc3)nc(-c3ccc(Cl)cc3)c2C1	4µM*
OC1(CN2CCCCC2)CCN(Cc2ccc(F)c(Cl)c2)C1 (configuration not stated)	8.9µM*
COc1cccc(S(=O)(=O)N2CCCN(C)c3ccccc32)c1	i
Cc1nc(C)c(C(=O)N2CCC(CCOc3ccccc3)C2)s1 (configuration not stated)	i
O=C(NCc1ccccn1)c1ccc2c(c1)n(Cc1cccc(F)c1)c(=O)c1ccnn12	5µM*
CCN1C(=O)c2ccccc2S(=O)c2ccc(C(=O)N3CCN(c4cc(Cl)ccc4C)CC3)cc21 (configuration not stated)	8.9µM*
O=C(Nc1ccc(F)cc1F)c1cc2ccc3cccnc3c2[nH]1	25%
